Calls of active or inactive are those of the source.
Experiments:
[1] = compound effects on lung adenocarcinoma cell viability – A549, calcein-AM fluorescence, 48 h, basal, profiling panel (AID 1162); settings: higher = more signal
[2] = compound effects on differentiated 3T3-L1 adipocyte viability – cell-based, 3T3-L1 adipocytes, calcein-AM fluorescence, 48 h, basal, profiling panel (AID 1163); settings: 3T3-L1 adipocytes viability, higher = more signal
[3] = compound effects on hepatocellular carcinoma cell viability – HepG2, calcein-AM fluorescence, 48 h, basal, profiling panel (AID 1164); settings: higher = more signal
[4] = compound effects on multiple myeloma cell viability – MM1S, calcein-AM fluorescence, 48 h, basal, profiling panel (AID 1165); settings: higher = more signal;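 note: viability of MM1S multiple myeloma cells under basal unstimulated conditions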
[5] = calcein-AM signal in unstimulated myeloma cells – cell-based, calcein-AM fluorescence, 48 h, PK04 Diversity Set, profiling panel (AID 1166); settings: RPMI8226 myeloma viability, higher = more signal;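 note: cells grown under basal conditions without added stimulus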
[6] = JC-1 mitochondrial signal, unstimulated HepG2 cells – cell-based, JC-1 fluorescence, 24 h, 100 nL compound, profiling panel (AID 1167); settings: HepG2 mitochondrial potential, higher = more signal
[7] = JC-1 mitochondrial signal, unstimulated adipocytes – cell-based, JC-1 fluorescence, 3T3-L1 adipocytes, 24 h, 100 nL compound, profiling panel (AID 1168); settings: JC-1 mitochondrial fluorescence, higher = more signal, called active from +8 up or from −8 down
[8] = JC-1 mitochondrial signal, unstimulated myeloma cells – cell-based, JC-1 fluorescence, RPMI8226, 24 h, 100 nL compound, profiling panel (AID 1169); settings: JC-1 mitochondrial potential fluorescence, higher = more signal
[9] = JC-1 mitochondrial signal, unstimulated MM1S myeloma – cell-based, JC-1 fluorescence, 24 h, 100 nL compound, profiling panel (AID 1170); settings: MM1S mitochondrial potential, higher = more signal
[10] = resazurin metabolic signal in A549 cells – cell-based, resazurin fluorescence, 24 h, PK04 Diversity Set, profiling panel (AID 1171); settings: A549 viability, higher = more signal, called active from +8 up or from −8 down
Note: test concentration not given here.

For CCCC=C(CCC)[C@@H](NC(=O)OCC(C)C)c1ccc(C(=O)OC)cc1, the z-score [1] was 0.732, the z-score [2] was -0.196 and the z-score [3] was 0.0516. The z-score [4] was 0.753, the z-score [5] was 0.528 and the z-score [6] was -0.345. For the same molecule, the z-score [7] was -1.53 (inactive), the z-score [8] was -0.0219 and the z-score [9] was -1.32. The z-score [10] was 0.293 (inactive).
For CC(C)[Si](C#CCCc1ccccc1)(O[C@H](c1ccccc1)c1cn(Cc2ccccc2)nn1)C(C)C, the z-score [1] was -0.865, the z-score [2] was 0.254 and the z-score [3] was -1.01. It also gave a z-score [4] of -0.505, a z-score [5] of -0.297 and a z-score [6] of 0.907. For the same molecule, the z-score [7] was -0.979 (inactive), the z-score [8] was -0.631 and the z-score [9] was -1.08. For the same molecule, the z-score [10] was 1.43 (inactive).
For C=CCC(OC(C)=O)[C@@H]1[C@@H](N(Cc2cc3ccccc3o2)C(=O)c2cccc3ccccc23)c2cc(OCCCO)ccc2N1C(=O)c1ccc2ccccc2n1 (stereo not given in full), the z-score [1] was 0.375, the z-score [2] was 0.756 and the z-score [3] was 0.601. It also gave a z-score [4] of -1.14, a z-score [5] of -2.01 and a z-score [6] of 2.42. For the same molecule, the z-score [7] was -0.961 (inactive), the z-score [8] was -0.211 and the z-score [9] was -0.245. The z-score [10] was -0.985 (inactive).
For O=C(N1CCOCC1)[C@@]1(Cc2ccccc2)COC(c2ccc(OCCCO)cc2)=N1, the z-score [1] was -0.114, the z-score [2] was 0.893 and the z-score [3] was -0.985. It also gave a z-score [4] of -1.6, a z-score [5] of -0.907 and a z-score [6] of -1.12. For the same molecule, the z-score [7] was 0.0409 (inactive), the z-score [8] was -0.856 and the z-score [9] was -0.095. For the same molecule, the z-score [10] was 0.628 (inactive).
With COCCOC(=O)N1C(=O)[C@@]2(c3cc(C#CCCO)ccc31)[C@H](C(N)=O)[C@H]1C(=O)O[C@H](c3ccccc3)[C@H](c3ccccc3)N1[C@@H]2c1ccccc1OCCO the z-score [1] was -0.21, the z-score [2] was -0.0387 and the z-score [3] was -0.16. The z-score [4] was -1.87, the z-score [5] was -2.92 and the z-score [6] was -0.529. The z-score [7] was 0.181 (inactive), the z-score [8] was -0.821 and the z-score [9] was -1.47. The z-score [10] was -0.191 (inactive).
In the case of COC(=O)C(CC#Cc1ccc2c(c1)[C@]1(C(=O)N2)[C@H](C(=O)NC[C@H](O)c2ccccc2)[C@H]2C(=O)O[C@H](c3ccccc3)[C@H](c3ccccc3)N2[C@@H]1c1ccccc1OCCO)C(=O)OC, the z-score [1] was -0.101, the z-score [2] was 1.14 and the z-score [3] was -0.272. It also gave a z-score [4] of -3.29, a z-score [5] of -4.57 and a z-score [6] of -0.0353. For the same molecule, the z-score [7] was 1.82 (inactive), the z-score [8] was -1.16 and the z-score [9] was -2.1. The z-score [10] was 0.422 (inactive).
COc1ccc([Si](C)(C)[C@@H]2[C@@H](CC(=O)N3Cc4ccccc4C[C@H]3CO)O[C@]3(C(=O)N(Cc4ccc(N5CCOC5=O)cc4)c4ccccc43)[C@H]2C)cc1 showed a z-score [1] of 0.369, a z-score [2] of 0.704 and a z-score [3] of 0.115. For the same molecule, the z-score [4] was -1.07, the z-score [5] was -0.876 and the z-score [6] was 0.966. For the same molecule, the z-score [7] was 1 (inactive), the z-score [8] was -1.11 and the z-score [9] was 0.359. For the same molecule, the z-score [10] was -0.674 (inactive).
O=C1O[C@@H](c2ccccc2)[C@@H](c2ccccc2)N2[C@@H](c3ccc(OCCO)cc3)[C@]3(C(=O)Nc4ccc(C#CC5(O)CCCCCC5)cc43)[C@@H](C(=O)O)[C@H]12 showed a z-score [1] of 0.942, a z-score [2] of 0.297 and a z-score [3] of 1.36. It also gave a z-score [4] of 0.213, a z-score [5] of 0.342 and a z-score [6] of -0.969. The z-score [7] was -0.448 (inactive), the z-score [8] was -0.169 and the z-score [9] was 0.0439. The z-score [10] was 1.12 (inactive).

Reference: PubChem BioAssay
